Laboratory results taken from PubChem BioAssay (NCATS).
Records with an inconclusive call do not appear. Calls of active or inactive are those of the source. Calls follow the shape of the dose curve; as a rule, active = well fitted curve in the direction sought with a large enough effect; inconclusive = small, poorly fitted or top-dose-only effect, or another doubt; inactive = no such curve, though single readings can be large; an effect the other way counts as inactive or inconclusive.

Tests used:
[1] = molecular target: Glutathione peroxidase 1 (Homo sapiens) (UniProt P07203); experiment: Primary qHTS Assay for Inhibitors of Recombinant Selenoprotein Glutathione Peroxidase 1 (GPX1) (AID 1845191); also: nearly all actives have a fitted effect of over 65% in size; as to activity, negative = inhibition: % is scaled to controls: 0 for no effect and ±100 for the full control effect
Chain of Glutathione peroxidase 1 (Homo sapiens) (P07203 whole entry, looked up): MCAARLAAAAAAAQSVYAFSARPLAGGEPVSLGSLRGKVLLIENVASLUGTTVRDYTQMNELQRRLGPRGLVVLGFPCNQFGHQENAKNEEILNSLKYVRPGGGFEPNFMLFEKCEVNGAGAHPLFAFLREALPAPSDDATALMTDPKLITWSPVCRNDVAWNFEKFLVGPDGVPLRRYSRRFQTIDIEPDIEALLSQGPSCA
Outline: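 10 nM GPX1 + cpd, 30 min RT; start w/ 1 mM GSH, 0.5 mM cumene hydroperoxide, 0.5 mM NADPH, 100 nM GR, 0.01% BSA; buffer 50 mM Tris-HCl pH 7.5, 2 mM EDTA, 150 mM NaCl; Fl 340/450, 0 & 15 min.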

[2] = molecular target: Phospholipid hydroperoxide glutathione peroxidase GPX4 (Homo sapiens) (UniProt P36969); experiment: Primary qHTS Assay for Inhibitors of Recombinant Selenoprotein Glutathione Peroxidase 4 (GPX4) (AID 1845192); also: nearly all actives have a fitted effect of over 65% in size; as to activity change, negative = inhibition: series mostly up to about 50 µM; % is scaled to controls: 0 for no effect and ±100 for the full control effect
Chain of Phospholipid hydroperoxide glutathione peroxidase GPX4 (Homo sapiens) (P36969 whole entry, looked up): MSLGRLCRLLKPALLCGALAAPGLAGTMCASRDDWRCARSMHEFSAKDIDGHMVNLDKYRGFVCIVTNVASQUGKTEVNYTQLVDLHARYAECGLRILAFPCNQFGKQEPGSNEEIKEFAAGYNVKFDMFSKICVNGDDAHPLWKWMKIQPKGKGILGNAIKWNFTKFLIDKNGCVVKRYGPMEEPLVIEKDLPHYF
Outline: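 NADPH consumption, followed by fluorescence at 340/450 nm between 0 and 15 min, reports GPX4 activity via coupled glutathione reductase (100 nM). Enzyme 200 nM was pre-exposed to compound 30 min; 0.5 mM cumene hydroperoxide and 1 mM GSH served as substrates.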

[3] = molecular target: Luciferin 4-monooxygenase (Photinus pyralis) (UniProt P08659); experiment: Primary firefly luciferase (FLuc) qHTS assay for identification of artifact compounds. (AID 1845220); also: nearly all actives have a fitted effect of over 60% in size;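 as to activity change, negative = inhibition: series mostly up to about 54 µM; plate controls were DMSO vehicle for no effect and no enzyme for full effect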
Outline: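 Cell-free, 1536-well qHTS. Buffer pH 7.6 with 0.01% Tween-20 and 0.05% BSA; 10 uM D-luciferin, 10 uM ATP; 10 nM P. pyralis luciferase; luminescence after 5 min.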

[4] = Primary fluorescence-based thiol-reactive (MSTI) qHTS assay for identification of artifact compounds. (AID 1845221);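 also: series mostly up to about 54 µM; thiol-reactive compounds lower the probe fluorescence signal; nearly all actives have a fitted effect of over 65% in size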
Outline: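 A multi-concentration qHTS design tested compounds against 4 uM MSTI, pH 7.4 phosphate-buffered saline. Plates were protected from light for 1 h at room temperature before imaging fluorescence.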

[5] = system: Nanoluciferase (engineered Oplophorus gracilirostris luciferase); experiment: Primary Nanoluciferase (NLuc) qHTS assay for identification of artifact compounds. (AID 1845222);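 also: series mostly up to about 54 µM; 0% = DMSO and -100% = no enzyme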
Outline: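 Compounds are pinned into diluted (1:55) conditioned medium of NLuc-expressing S16 cells and held 15 min at room temperature protected from light. Nano-Glo substrate follows, and luminescence is read 5 min later.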

COc1cc([C@H]2O[C@H](c3cc(OC)c4c(c3)OCO4)[C@H](C)[C@H]2C)cc(OC)c1OC
inactive: Potency [1] | Potency [2] | Potency [3] | Potency [4] | Potency [5]

C=C1CCC[C@]2(C)CC/C(=C(/CO)C(=O)OC)C[C@@H]12
inactive: Potency [1] | Potency [2] | Potency [3] | Potency [4] | Potency [5]

CC(=O)N[C@H]1[C@H](O[C@H]2CC[C@@]3(C)C(CC[C@]4(C)C3CC=C3C5CC(C)(C)CC[C@]5(C(=O)O)C(O)C[C@]34C)C2(C)C)O[C@H](CO[C@@H]2O[C@H](C)[C@H](O)[C@H](O)[C@H]2O[C@@H]2OC[C@@H](O)[C@H](O)[C@H]2O)[C@@H](O)[C@@H]1O (stereo not given in full)
inactive: Potency [1] | Potency [2] | activity change, negative = inhibition [3] -2.09% [at 11.6 µM] | activity change, negative = thiol reactive [4] 111% [at 11.5 µM] | activity, negative = inhibition [5] 3.71% [at 11.6 µM]

Cn1ncc(Cl)c1-c1cc(C(=O)N[C@H](CN)Cc2cccc(F)c2)sc1Cl
inactive: Potency [1] | Potency [2] | Potency [3] | Potency [4] | Potency [5]

CCOc1cc(C(C)(C)C)ccc1C1=N[C@@](C)(c2ccc(Cl)cc2)[C@@](C)(c2ccc(Cl)cc2)N1C(=O)N1CCN(CC(=O)N2CCOCC2)CC1
inactive: Potency [1] | Potency [2] | Potency [3] | Potency [4] | Potency [5]

Nc1nc(OCc2cc(Br)cs2)c2[nH]cnc2n1
inactive: Potency [1] | Potency [2] | Potency [3] | Potency [4] | Potency [5]

Cc1cc(Nc2nc(-c3ccccc3)nc3ccccc23)n[nH]1
inactive: Potency [1] | Potency [2] | Potency [3] | Potency [4] | Potency [5]

CCOC(=O)N1CCC(N2CCC[C@@H](NC(=O)c3ccccc3C)C2)CC1
inactive: Potency [1] | Potency [2] | Potency [3] | Potency [4] | Potency [5]

CC(=O)NC(C(=O)O[C@H]1CCC(C)(C)[C@@H]2CC=C3C(=O)OCC3(O)[C@@]12C)C(C)C (stereo not given in full)
inactive: Potency [1] | Potency [2] | Potency [3] | Potency [4] | Potency [5]

C=C(C)Cn1c(SCC(=O)c2cccs2)nc2sc3c(c2c1=O)CCCC3
inactive: Potency [1] | Potency [2] | Potency [3] | Potency [4] | Potency [5]

CCC(=C(c1ccc(OCCN2CCCC2)cc1)c1ccc(OCCN2CCCC2)cc1)c1ccccc1
inactive: Potency [1] | Potency [2] | Potency [3] | Potency [4] | Potency [5]

COC1CC(=O)C23C(=O)NC(Cc4c[nH]c5ccccc45)C2C(C)C2(C)OC2C3/C=C/CC(C)CC1O (stereo not given)
inactive: Potency [1] | Potency [2] | Potency [3] | Potency [4] | Potency [5]

O=c1[nH]c2ccc(C#CCN3CCC(Cc4ccccc4)CC3)cc2[nH]1
inactive: Potency [1] | Potency [2] | Potency [3] | Potency [4] | Potency [5]

N#Cc1ccc(-c2ccc(S(=O)(=O)Nc3cccc(N)n3)cc2)cc1
inactive: Potency [1] | Potency [2] | Potency [3] | Potency [4] | Potency [5]
